Experimental data as given in the supplement of paper PMC11417369.
In all, about 25,000 sequences were measured (“ln(normalized median fluorescence intensity)”: median about 9.7, highest 2% from about 11 on). The sample as a whole holds a higher share of the highest values than the screen did.

What follows are sequences tested on PfAP2-HC AP2 domain (GST-tagged) (assay: gcPBM binding intensity (ln(normalized median fluorescence intensity)); higher = stronger DNA binding).
Summary of the method: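 Using an Agilent 4 × 180k array, primer-extended double-stranded 36-bp intergenic genomic probes and negative controls were exposed for 1 h to GST-fused P. falciparum DNA-binding domains expressed in E. coli. Binding was carried out in 1× PBS with 1% milk, 0.2 mg/ml BSA, 0.5% salmon testes DNA and 0.03% Triton X-100, and protein was detected with Alexa488 anti-GST antibody and a 488 nm scan. Binding intensity is the highest Masliner-normalised natural-log median intensity across replicate spots of either probe orientation.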

Sequence | gcPBM binding intensity (ln)
AATATATATATAAATAATATACCTATATATTTTTTG [XGTACX_negctrl_site407] | 9.61
CACACGCACGAACACACACACATATAAATATAAATA [CACACA_site6299] | 10.2
ATATATATGAATACATGTACGTATTTGTCTATGTAT [XGTACX_site8306] | 9.81
AATAAATATAGGTACACACACAAATATGTACATATC [CACACA_site6976] | 10.2
TACCAAAATAGACACACACACAAAATATGTAAATAT [CACACA_site6963] | 11
AAATAAAACAGACACACACACACATACACAAAAAAA [CACACA_site7753] | 10.9
CAATTTATAAAGAAAACACACATATACCTATATACA [CACACA_site6710] | 9.85
AAAAAAAACGGACACACACACATACCCATACATACA [CACACA_site5574] | 10.5
AAAAATTTGGCATACACACACACACGCACACGCACA [CACACA_site6422] | 10.6
TATTTATAAAAAAATACATGCATTTTTTTTTTTTTT [TGCATGCA_site65] | 9.36
GATTTATACAAATATGTACACACTAAATATATATTA [CACACA_site455] | 9.83
AAATAATTTACTTAATGTACATATATATATATATAT [XGTACX_site8594] | 9.78
TATTAGATATAATATATACACACCAACGAACGAAGA [CACACA_site1134] | 10.1
ACATATACAAAACACACACACAACGTTTTAATAAAT [CACACA_site1979] | 10.7
ATACATCAAGGACACACACACACACCCACACCCACA [CACACA_site8013] | 11.1
TATGTGAATATAATCACACACAATACGGAAAGAGAC [CACACA_site7311] | 11.2
AGAACAATTCTGTGGTGTACCAAAAAAAATTTAATT [XGTACX_site8082] | 9.8
TATAAATAAATATACACACACACATATAAATATGTA [CACACA_site6504] | 10.4
TATATATATATAATATGTACATATATATATTCTTAA [XGTACX_site6154] | 9.49
ACCTATTTCAAACACACACACACACTAACAAACATA [CACACA_site8233] | 10.8
ATTATGCACCAACACACACACACACTCCTAAAAAAT [CACACA_site8822] | 11
TCAAGTTTATATTAACTATTTATGAAAAAAAAAAGA [CACACA_negctrl_site902] | 9.38
AAAAAAAAAATATACACACACACATACACATAAATA [CACACA_site3808] | 10.4
TTTTTTTAAAACAAAAAAAAAAAAAAAAAAAAAAAA [TGCATGCA_negctrl_site418] | 8.22
ATTATTTAAAAAAAATGTACATAATAAATATGAACG [XGTACX_site4010] | 9.58
ACTAATATGTATATATATATATATATATATATATAT [CACACA_negctrl_site141] | 9.58
AAAATATAATATATTACACACATATATTTTATAAGT [CACACA_site668] | 9.82
TAAAAACCAAAGAAAAGTACAAATTTAAATGAGAAA [XGTACX_site7450] | 9.83
